FMDV antiviral = foot and mouth disease virus antiviral activity; Potency, µM (titrated, usually from 57.9 µM), usual class: inhibitors; FMDV antiviral cell-based qHTS; AID 1159524; actives 1.2% (n = 410,000); calls by dose curve; tested in HEK293T cells; note: read-out not given here; nearly all actives have a fitted effect of over 45% in size
HCV inhibitor = blocks hepatitis C virus. Huh7.5.1 HCVcc-Cre infection, luciferase reporter, 44 h. Potency, µM (top dose mostly 41.8 µM), actives largely listed as inhibitors. actives 3.4% (n = 340,000). AID 651820
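Infectious HCVcc-Cre (~0.5 moi) was added to cells just after compound, with cells seeded 4 h earlier at 1,000 per well. Luciferase activity after 44 h culture reported infection; substrate was incubated 15 min at room temperature before reading.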
MARV entry inh = blocks Marburg virus binding to or entry into cells. Marburg virus pseudotyped entry inhibition, cell reporter. Potency, µM (series often up to 37.8 µM), actives largely listed as inhibitors. actives 1.8% (n = 300,000); calls by dose curve; tested in HEK293 cells
LASV entry inh = blocks Lassa virus binding to or entry into cells; Lassa virus pseudotype entry inhibition, cell reporter; Potency, µM (series often up to 37.9 µM), actives largely listed as inhibitors; actives 1.2% (n = 300,000); calls by dose curve; tested in HEK293 cells; note: nearly all actives have a fitted effect of over 50% in size
SARS PLpro yeast = blocks SARS-CoV papain-like protease in a yeast assay | S. cerevisiae expressing SARS-CoV PLpro, growth rescue | Potency, µM (top dose mostly 32.9 µM), hits mostly activators | actives 0.19% (n = 330,000) | AID 485353; calls by dose curve; note: nearly all actives have a fitted effect of over 55% in size
HCMV antiviral = inhibitors of human cytomegalovirus. HFF cells, HCMV-luciferase reporter, 72 h; hits give low values. activity change, negative = inhibition, % at 57.5 µM. actives 4.5% (n = 410,000). AID 1259415; in the data active = activity change below about -60%; inconclusive = no clear call, values can overlap the other calls; inactive = above about -39%
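Two compound doses tested in HFFs infected with HCMV-luciferase, MOI 1 PFU/cell, 72 h at 37C. Lysate luminescence read with OneGlo; data normalized against buffer-only and 10uM Salinomycin inhibitor controls.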
HCV confirm = HCV inhibition, cherry-pick confirmation | shares compounds with HCV inhibitor | HCVcc-Cre infectious virus cell assay, luciferase, inhibition | actives 78% (n = 640) | Potency, µM (series often up to 41.8 µM), usual class: inhibitors; note: nearly all actives have a fitted effect of over 80% in size
HCV cytotox = toxic to HCV host cells, flagging false HCV inhibitors. Potency, µM (top dose mostly 41.8 µM), most hits filed as inhibitors. actives 22% (n = 640). HCV host cell line cytotoxicity counterscreen. shares compounds with HCV inhibitor. AID 720576;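 note: 44 h compound exposure; nearly all actives have a fitted effect of over 55% in size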
Numbers stand for hits; . = inactive; ? = inconclusive; / = no result shown; ! = not confirmed by another sample. In the library only some 8% were active in any assay of this set; here they are far more common. Unless noted, calls come from the whole dose curve; as a rule, active = well fitted curve in the direction sought with a large enough effect; inconclusive = small, poorly fitted or top-dose-only effect, or another doubt; inactive = no such curve, though single readings can be large; an effect the other way counts as inactive or inconclusive.

SMILES	FMDV antiviral	HCV inhibitor	MARV entry inh	LASV entry inh	SARS PLpro yeast	HCMV antiviral	HCV confirm	HCV cytotox
CCOC(=O)c1c(CN2CCN(CCO)CC2)n(C)c2cc(Br)c(OC)cc12	.	2.8µM	8.2µM!	?	.	.	10µM	.
Cc1oc(-c2ccccc2NC(=O)c2ccccn2)nc1CNC(=O)c1cccc(C#CC(C)(C)O)c1	.	/	/	/	/	/	/	/
CCCCN(CC)CCNC(=O)c1cc2c(-c3ccc(Cl)cc3)nn(C)c2s1	.	2.8µM	3.5µM	?	.	-100	7µM	.
COc1cc2c(cc1OC)C(C)N(C(=O)[C@@H](NC(=O)c1ccccc1)C(C)C)CC2 (some centres undefined)	.	1.4µM	?	?	.	?	?	.
CC(=O)Nc1ccc(S(=O)(=O)Nc2ncccn2)cc1	.	.	.	?	.	.	/	/
CC1CCCN(CC(O)COc2ccc(-c3ccccc3)cc2)C1 (centres undefined)	.	2.8µM	?	.	.	.	16µM	.
CCOC(=O)c1noc2c1CCC2	.	/	/	/	/	.	/	/
Cc1[nH]n(-c2nc(-c3ccc(Cl)cc3)cs2)c(=O)c1N=Nc1ccc(O)cc1	7.9µM	1.8µM	?	11µM	.	.	14µM	.
CCn1cc(S(=O)(=O)c2cc(C)cc(C)c2)c(=O)c2cc(F)c(N3CCN(c4ccccc4)CC3)cc21	.	/	/	.	/	.	/	/
Cc1nn(-c2ccccc2)c(N)c1-c1ccccc1	.	.	?	?	.	.	/	/
CCOc1ccc(NC(=O)CN(C)Cc2cc(=O)n3c(-c4ccccc4)csc3n2)cc1OCC	.	6.3µM	.	.	.	.	?	.
COC(=O)c1cn(C(=O)OC)c2ccccc12	.	5.6µM	?	.	.	.	?	.
C=CCc1cc(C)ccc1OCCn1ccnc1	.	.	.	.	.	.	/	/
O=C(CCc1nnc2n(Cc3ccc(Cl)cc3)c(=O)c3ccccc3n12)N1CCN(c2ccccn2)CC1	?	3.5µM	.	.	.	/	4µM	.
Cc1nc(-c2ccc(C(=O)Nc3cccc(Br)c3)cc2)cs1	.	4.5µM	/	/	.	-68	2.8µM	4µM
CCn1nc(/C=C/c2ccccc2)nc2c(=O)n(C)c(=O)nc1-2	2.5µM	2.5µM	0.71µM	7.9µM	.	-96	5.6µM	7µM
COc1ccc2[nH]c(=O)c(CN(CC3CCCO3)C(=S)Nc3ccccc3)cc2c1 (centres undefined)	.	?	/	/	.	.	/	/
Cc1ccc(NC(=O)c2cccc(N3C(=O)C4C5C=CC(C5)C4C3=O)c2)cc1C (centres undefined)	.	.	/	/	.	?	/	/
CN1CCc2nc3sc(C(=O)Nc4ccccc4C(F)(F)F)c(N)c3cc2C1	.	/	.	.	/	.	/	/
Cc1onc(-c2ccccc2Cl)c1C(=O)Nc1ccccc1C(=O)NC(C)C	/	4.5µM	9.2µM	?	.	?	22µM	?
Cc1ncc2c(c1CNC(=O)c1ccc3c(c1)OCO3)CCN(C(=O)/C=C/c1ccccc1Cl)C2	.	/	/	/	/	/	/	/
Cc1c(C(=O)NCC2COc3ccccc3O2)oc2ccc(S(=O)(=O)N3CCOCC3)cc12 (centres undefined)	?	5.62µM	?	?	.	.	17.7µM	.
O=C(/C=C/c1ccccc1)Nc1cccc(C(=O)NCCCCc2ccccc2)c1	.	2.5µM	/	/	/	.	11µM	.
Cc1ccccc1Oc1nc(-c2ccccn2)nc2ccccc12	.	7.9µM	?	?	.	-99	11µM	?
CCCC(=O)Nc1cc(C)c(O)c(-c2nc3ncccc3o2)c1	.	/	.	.	/	.	/	/
SMILES	FMDV antiviral	HCV inhibitor	MARV entry inh	LASV entry inh	SARS PLpro yeast	HCMV antiviral	HCV confirm	HCV cytotox
O=C1C=C(Nc2ccc(O)cc2)C(=O)c2ccccc21	.	?	?	?	.	.	/	/
CNC(=O)C1CCC(Cn2c(=O)c3sccc3n(CC(=O)Nc3ccc(C)c(F)c3)c2=O)CC1 (centres undefined)	.	/	/	.	/	.	/	/
N#CC1CN(C(c2ccccc2)c2ccccc2)C1	.	.	.	.	.	?	/	/
CN(C)S(=O)(=O)N1CCC(Oc2cccc(C(=O)NC3CCCCCC3)c2)CC1	?	2.8µM	?	?	?	-90	4.4µM	7.9µM
Cc1ccccc1N1C(=O)C[C@@H](Sc2nnc(-c3ccccc3)o2)C1=O	/	/	.	/	/	/	/	/
Cn1ncc2c(N3CCN(c4ccccc4Cl)CC3)ncnc21	.	/	/	.	/	?	/	/
Cc1ccccc1-c1nc(CN2CCC(C(=O)NCCCN3CC(C)CC(C)C3)CC2)c(C)o1 (centres undefined)	.	1.3µM	?	?	.	.	1.4µM	?
COc1ccc(-c2nc(-c3ccccc3OC)no2)cc1OC	.	?	.	.	.	.	22µM	.
Cc1ccc2nc(-c3cccc(NC(=O)CSc4ccc(Cl)cc4)c3)oc2c1	.	/	?	.	/	.	/	/
COCCNC(=O)CSc1nc(-c2cc(OC)c(OC)c(OC)c2)[nH]c1-c1ccc(Cl)cc1	.	/	?	.	/	.	/	/
Cc1cc(-c2ccnc(-n3ncc(C(=O)NCC4COCCO4)c3C3CC3)n2)c(C)s1 (centres undefined)	.	/	/	/	/	/	/	/
CC(=O)Nc1ccc(Nc2cc(C(C)C)nc3c(-c4ccccc4)c(C)nn23)cc1	?	2.5µM	/	/	.	?	14µM	.
N#Cc1ccccc1CSc1ccc(-c2nc3ccccc3[nH]2)cn1	/	8.9µM	?	.	.	.	?	14µM
CC(C)NC(=O)N1CCC2(CC1)CCN(S(=O)(=O)c1ccccc1)CC2	.	/	/	/	/	/	/	/
COc1cccc(C(C)NC(=O)Nc2cc(Cl)ccc2OC)c1 (centres undefined)	.	.	?	.	.	.	/	/
CC1(C)CC(=O)c2c(O)cc(OCC(=O)Nc3ccc(CCO)cc3)cc2O1	.	5µM	/	/	.	.	14µM	.
CCCSc1ncc(Cl)c(C(=O)N(Cc2ccc(N(C)C)cc2)C2CCS(=O)(=O)C2)n1 (centres undefined)	.	/	.	.	/	?	/	/
CCn1cc(/C=C/c2cc[n+](C)cc2)c2ccccc21	.	2.5µM	/	/	.	-97	1.8µM	4µM
COc1ccc(-n2c(-c3ccccc3F)nc3c(cnn3-c3ccc(C)cc3)c2=O)cc1	.	/	?	?	/	.	/	/
Oc1ccc(COC2CCCC2)c2cccnc12	/	/	/	/	.	/	/	/
CCOC(=O)C1CCC(CN(Cc2ccc(OC)cc2)S(=O)(=O)c2ccc(F)c(C(=O)Nc3ccc(C)c(C)c3)c2)CC1 (centres undefined)	.	/	/	.	/	.	/	/
O=C(Cn1cc(S(=O)(=O)Cc2ccccc2Cl)c2ccccc21)Nc1ccc(F)cc1F	.	/	/	.	/	.	/	/
Cc1ccc(S(=O)(=O)N2CCOCC2)cc1C(=O)NC(=S)N1CC(C)CC(C)C1 (centres undefined)	.	.	/	/	.	.	/	/
C=C(NC(=O)C(=C)NC(=O)c1csc(C2=NC3c4csc(n4)C4NC(=O)c5csc(n5)C(C(C)(O)C(C)O)NC(=O)C5CSC(=N5)/C(=C/C)NC(=O)C(C(C)O)NC(=O)c5csc(n5)C3(CC2)NC(=O)C(C)NC(=O)C(=C)NC(=O)C(=C)NC(=O)C(C(C)C)NC2C=Cc3c(C(C)O)cc(nc3C2O)C(=O)OC4C)n1)C(N)=O (centres undefined)	?	4µM	4µM	6.3µM	/	-98	2.5µM	3.1µM

Bioassay records from PubChem BioAssay.
